Data published in PubChem BioAssay (Tox21).
Records with an inconclusive call do not appear. A number with no mark means an inactive call. The call rests on the fitted dose curve; in most records, active means well fitted cell-killing curve with a large enough effect in the repeat runs; inconclusive means weak or mixed curves, or effect the other way; inactive means no such curve, though single readings can be large or run the other way.

Assay: qHTS assay for small molecule activators of the heat shock response signaling pathway - cell viability counter screen (AID 743209); further: nearly all actives have a fitted effect of over 50% in size
Conditions: HSE-bla HeLa viability, CellTiter-Glo luminescence, 5 h; series mostly up to 62.6 µM; activity change, negative = cytotoxicity: at the top concentration
Procedure, shortened: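 HSE-bla HeLa; 1500 cells/well; overnight 37 C, 5% CO2; compound 5 h 37 C; LiveBLAzer B/G substrate 2.5 h RT; CellTiter-Glo 30 min RT; luminescence.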
On the % scale 0 is the no-effect control and ±100 the full control effect.

| SMILES | activity change, negative = cytotoxicity |
| --- | --- |
| Brc1cc(Br)c(Oc2cc(Br)c(Br)cc2Br)cc1Br | -8.77% |
| CC1CC(C)C(=O)C1=O (centres undefined) | 0.156% |
| O=C=Nc1cccc(C(F)(F)F)c1 | 4.6% |
| CCCCN1CCCC1C(=O)Nc1c(C)cc(C)cc1C (centres undefined) | -2.34% |
| CCCCCCCCN | -2.08% |
| O=Cc1c2ccccc2c(Cl)c2ccccc12 | 2.84% |
| CCC=CC#N | -39.6% |
| C=CC(=O)[O-].C=CC(=O)[O-].[Zn+2] | 8.15% |
| CC(C)=CCC1C(=O)N(c2ccccc2)N(c2ccccc2)C1=O | 4.82% |
| CO/N=C(/C(=O)N[C@@H]1C(=O)N2C(C(=O)O)=C(COC(N)=O)CS[C@H]12)c1ccco1 | 15.8% |
| C=C1CCC2CC1C2(C)C (centres undefined) | -14.6% |
| Cc1ccc(OC(=O)c2ccccc2O)cc1 | 0.81% |
| O=C(O)CCC(=O)C(=O)O | -6.22% |
| C=C1c2cccc(O)c2C(O)=C2C(=O)[C@]3(O)C(O)=C(C(N)=O)C(=O)[C@@H](N(C)C)[C@@H]3[C@@H](O)[C@H]12 | 2.79% |
| CC(C)C=O | -15.7% [at 81.1 µM] |
| CN1C(C(=O)Nc2ccccn2)=C(O)c2sccc2S1(=O)=O | -0.325% |
| Cc1cscn1 | -1.32% |
| CCC(OCCCOC)OC(C)=O (centres undefined) | -6.99% [at 81.1 µM] |
| CC/C=C1/OC(=O)c2ccccc21 | 0.394% |
| CCOC(=O)C1=C(C)NC(C)=C(C(=O)OC)C1c1cccc(Cl)c1Cl (centres undefined) | -5.73% |
| COc1cc(N)c(Cl)cc1C(=O)NC1CCN(CCCOc2ccc(F)cc2)CC1OC (centres undefined) | -4.2% |
| C=C(C)C(=O)OCCOCCOC(=O)C(=C)C | 3.13% |
| CC(=O)Oc1ccc([N+](=O)[O-])cc1CCl | -15% |
| O=C(Nc1cccc2c(=O)cc(-c3nn[nH]n3)oc12)c1ccc(OCCCCc2ccccc2)cc1 | -2.47% |
